According to PubChem BioAssay AID1259374 (The Scripps Research Institute Molecular Screening Center, 2018):
Among all 650,000 compounds or so, about 5,900 (0.91%) were called active. This is one part of a sample in which actives are shown more often than they occur. A number with no mark means an inactive call. Rule as the data show it: active = inhibition above about 50%; inactive = the rest.

target: Microphthalmia-associated transcription factor (Homo sapiens) (UniProt O75030); assay: MITF inhibitors, primary screen, biochemical, AlphaScreen, human (AID 1259374); details: AlphaScreen MITF homodimerization, bead proximity signal; at 2.6 µM; stronger effect = higher value;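 also: 0% = vehicle wells with protein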
Sequence (O75030 whole entry, looked up): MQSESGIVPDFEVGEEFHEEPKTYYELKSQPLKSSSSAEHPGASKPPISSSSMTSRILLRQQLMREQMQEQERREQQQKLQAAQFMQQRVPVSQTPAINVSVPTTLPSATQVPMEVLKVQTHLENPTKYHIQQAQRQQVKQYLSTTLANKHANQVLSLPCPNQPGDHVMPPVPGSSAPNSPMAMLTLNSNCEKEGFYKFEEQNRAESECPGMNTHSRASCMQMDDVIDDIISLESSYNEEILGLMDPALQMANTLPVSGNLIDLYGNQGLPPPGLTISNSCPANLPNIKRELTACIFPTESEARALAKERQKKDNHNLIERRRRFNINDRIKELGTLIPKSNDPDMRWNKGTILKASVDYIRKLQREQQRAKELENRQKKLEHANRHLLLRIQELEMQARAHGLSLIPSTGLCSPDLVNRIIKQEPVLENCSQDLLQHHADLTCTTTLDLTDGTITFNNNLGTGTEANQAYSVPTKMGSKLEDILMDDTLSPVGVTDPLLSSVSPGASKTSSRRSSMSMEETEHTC

| SMILES | inhibition |
| --- | --- |
| CCC1CN(Cc2ccccn2)Cc2ccc(Cl)cc2O1 (stereo unspecified) | -11.7% |
| COc1cc(CN2CCN(CCO)CC2)c([N+](=O)[O-])cc1OC | 13.5% |
| Cc1nc(N2CCCCC2C)c2c(C)c(C(=O)NC3CCCCC3)sc2n1 (stereo unspecified) | 9.14% |
| O=C1NC(c2cccs2)C(C(=O)c2cccnc2)C(O)(C(F)(F)F)N1 (stereo unspecified) | -3.66% |
| Cc1nnc(NC(=O)CSc2nc(C3CCCCC3)nc3ccccc23)s1 | -12.8% |
| COc1cccc(CN2CCN3C(=O)[C@H]4CCCN4C(=O)[C@H]3C2)c1 | -17.2% |
| O=C(CN1CCSCC1)N/N=C/c1ccc(F)cc1 | 47% |
| COC(=O)C1=C(O)/C(=C\c2cccc(O)c2)N=C1C | 58% (active) |
| CCOc1cccc(/C=N/NC(=O)COc2cccc(C)c2C)c1O | 2.99% |
| CCN(CC)C(=O)C1CCCN(c2cccc(C(=O)NCCOc3ccccc3)c2)C1 (stereo unspecified) | 17.9% |
| Cc1ccc2oc(-c3ccc(C)c(NC(=O)c4ccc(Cl)c([N+](=O)[O-])c4)c3)nc2c1 | 14.9% |
| COc1ccc(OCCOCCOc2ccc([N+](=O)[O-])cc2Cl)cc1 | 3.66% |
| CC(C)NC(=O)Nc1ccc(CN2CCN(C)CC2)cc1 | -5.21% |
| CCN(CC)C(=O)C1CCCN(Cc2cccc(Cl)c2)C1 (stereo unspecified) | 55.2% (active) |
| Cn1c(=NC(=O)COc2ccccc2)sc2cc(S(C)(=O)=O)ccc21 | 52.2% (active) |
| Cc1cc(S(=O)(=O)NC2CCCC2)ccc1-n1cnnn1 | -4.47% |
| COc1ccc(S(=O)(=O)N2CCN(CCNC(=O)c3ccc(-c4ccccc4)cc3)CC2)cc1 | 8.93% |
| O=C(O)C1c2ccccc2C(=O)N(Cc2ccc(F)cc2)C1c1cccc(F)c1 (stereo unspecified) | 10.8% |
| COc1cc(NC(=O)CSc2nnc(-c3ccoc3C)n2CC(C)C)cc(OC)c1 | 9.5% |
| CCCn1c(SCC(=O)NC2CCCCC2C)nnc1-c1cccnc1 (stereo unspecified) | 0.55% |
| O=C(c1ccccc1)N1CCN(Cc2ccc(Cl)cc2)CC1 | 48.9% |
| COc1cc(CN2CCC(N3CCC(C(=O)NCC4CCCO4)CC3)CC2)cc(OC)c1 (stereo unspecified) | 6.5% |
| C[n+]1ccc(C(=O)N/N=C/c2ccc(Cl)cc2Cl)cc1 | 0.41% |
| CCOc1ccc(CN2CCN(Cc3ccc(OCC)cc3)C(CCO)C2)cc1 (stereo unspecified) | 8.91% |

| SMILES | inhibition |
| --- | --- |
| COc1cc(CN2CCN(Cc3cccnc3)CC2)cc(OC)c1OC | 80.7% (active) |
| CC(=O)Nc1ccc(OCC(O)CN2CCN(c3cccc(C(F)(F)F)c3)CC2)cc1 (stereo unspecified) | 10.8% |
| COc1ccc(CN2CCC(C(=O)N3CCN(Cc4ccccc4)CC3)CC2)cc1 | 52% (active) |
| CC(=O)Nc1cccc(NC(=O)CSc2nc(C(C)(C)C)nc3ccccc23)c1 | 16.8% |
| Cc1cc(OCCCN2CCN(Cc3ccccc3)CC2)ccc1[N+](=O)[O-] | 69.8% (active) |
| Cc1nn(C(=O)c2cccnc2)c(C)c1Sc1ccccc1[N+](=O)[O-] | 2.63% |
| N#C/C(=C/c1ccc(-c2ccc3c(c2)C(=O)NC3=O)o1)C(=O)O | 54.7% (active) |
| NC(=O)c1c(/N=C/c2ccc([N+](=O)[O-])cc2)sc2c1CCCC2 | 7.76% |
| NC(=O)C1CCCN(Cc2cccc(Cl)c2)C1 (stereo unspecified) | 31.1% |
| Clc1ccc(CN2CCOCC2)c(Cl)c1 | 43.8% |
| CCCS(=O)(=O)N1CCN(C(=O)c2cccs2)CC1 | 16.3% |
| CCS(=O)(=O)N1CCN(C2CCCCC2C)CC1 (stereo unspecified) | 51.2% (active) |
| O=[N+]([O-])c1ccccc1CN1CCN(Cc2cccnc2)CC1 | 61.9% (active) |
| Cc1cccc(N2C(=O)NC(=O)/C(=C\c3ccc(C)o3)C2=O)c1 | 2.19% |
| CC(=O)c1cccc(-c2ncc(C)c(N)n2)c1 | 0.72% |
| COC(=O)C1=C(O)/C(=C\c2ccccc2C(F)(F)F)N=C1C | 1.73% |
| CC(=O)N(C)c1ccc(NC(=O)COc2cc(C)ccc2C)cc1 | -10.1% |
| Cc1nn(C)c(C)c1NC(=O)Cn1nc2n(Cc3ccc(F)cc3)c3ccccc3n2c1=O | 12.6% |
| O=C(NNC(=O)c1cc([N+](=O)[O-])ccc1Cl)c1cccc(Cl)c1 | -0.55% |
| O=S(=O)(c1ccc2ccccc2c1)N1CCN(CC2CC3C=CC2C3)CC1 (stereo unspecified) | -6.53% |
| Cc1ccc(N(C2C=CS(=O)(=O)C2)S(=O)(=O)c2ccc(Br)cc2)cc1 (stereo unspecified) | 19.4% |
| CCCOc1ccc(C2C(=O)N(C3CCCCCC3)CC(=O)N2CC2COc3ccccc3O2)cc1OC (stereo unspecified) | 14.9% |
| Cc1cc(NC(=O)CSc2ccc(-c3ccccn3)nn2)no1 | 78.7% (active) |
| COc1cc(Nc2ncnc3c2nc(N2CCN(Cc4ccc5c(c4)OCO5)CC2)n3C(C)C)cc(OC)c1OC | 5.48% |

| SMILES | inhibition |
| --- | --- |
| COc1ccc(CCNC(=S)NCCCn2ccnc2)cc1 | 8.73% |
| COc1ccc(C2CC(=O)C3=C(C2)Nc2ccccc2N(C(=O)c2ccc(Cl)c(Cl)c2)C3c2ccc(C)cc2)cc1 (stereo unspecified) | -2.68% |
| Cc1cccc(CN2CCC(N3CCN(C(=O)c4cccs4)CC3)CCC2=O)c1 (stereo unspecified) | -6.77% |
| CCCCC(=O)N1CCN(c2ccccc2OCC)CC1 | -2.97% |
| COc1cc([N+](=O)[O-])ccc1NC(=O)/C=C/c1ccc(F)cc1 | 0.43% |
| O=[N+]([O-])c1c(Cl)cc(Cl)c2nsnc12 | 1.42% |
| CC(C)(C)n1nnnc1C(c1ccc(Cl)cc1)N1CCSCC1 (stereo unspecified) | -19.9% |
| CCOC(=O)C1=C(O)/C(=C\c2cccc(Cl)c2)N=C1C | -3.89% |
| Cc1cccc(NC(=O)CNCCN2CCCCC2)c1C | 62.5% (active) |
| COCCN1Cc2cccc(C(=O)Nc3cccc(F)c3)c2C1=O | -5.68% |
| CCc1ccc(NS(=O)(=O)c2ccc3c(c2)CCN3C(=O)C2CC2)cc1 | 2.16% |
| O=C(CCc1nnc(-c2ccccc2)o1)NC1(c2ccccc2)CC1 | -2.49% |
| Cc1[nH]c2ccccc2c1CN1CCN(Cc2ccc3c(c2)OCO3)CC1 | 38.3% |
| Oc1c(C(Nc2ccccn2)c2cccnc2)ccc2cccnc12 (stereo unspecified) | 58.1% (active) |
| O=C(CC1CCCCC1)NCc1ccc(F)cc1 | -4.27% |
| COc1cc(N2CCOCC2)ccc1Nc1cc(Nc2ccccc2-n2cccn2)c(C(F)(F)F)cn1 | 57.2% (active) |
| COc1cc(CN2CCN(C(=O)C(c3ccccc3)c3ccccc3)CC2)cc(OC)c1OC | 53.1% (active) |
| Cc1ccc(OCCCCNCCN2CCOCC2)c(Br)c1 | 65.7% (active) |
| Oc1c(CN2CCN(c3cccc(Cl)c3)CC2)cc(Br)c2cccnc12 | -1.04% |
| O=C(CSc1nnc2ncccn12)N1CCN(c2ccccc2F)CC1 | -5.77% |
| CCS(=O)(=O)N1CCN(c2cccc(Cl)c2)CC1 | -3.13% |
| O=C(OCC(=O)N1CCN(C(=O)c2ccco2)CC1)c1ccc(O)cc1 | -0.03% |
| O=C(NCCc1ccc(O)cc1)C1CCN(c2ccc(Nc3ccc4ncccc4c3)nn2)CC1 | 14.1% |
| COc1cc(C(=O)N/C(=C/c2ccc3c(c2)OCO3)C(=O)NCC(=O)O)cc(OC)c1OC | -4.22% |

| SMILES | inhibition |
| --- | --- |
| CCOC(=O)C1CCN(C(=O)c2ccc(N3CC4CC(C3)c3cccc(=O)n3C4)c(NC(=O)c3cccnc3)c2)CC1 (stereo unspecified) | -0.93% |
| Clc1ccc(-c2csc(Nc3cccc4ccccc34)n2)cc1Cl | 0.76% |
| COc1cccc(OC)c1C(=O)N1CCN(Cc2ccccc2F)CC1 | 55.7% (active) |
| CCCN(CCC)C(=O)C(Cc1ccccc1)N1C(=O)C2C3C=CC(C3)C2C1=O (stereo unspecified) | -7.73% |
| COc1ccc(CN2CCN(S(=O)(=O)c3cc(Br)c(Br)s3)CC2)c(OC)c1OC | 19.2% |
| CC1CCN(S(=O)(=O)c2ccc(F)c(C(=O)Nc3cc(Cl)ccc3Cl)c2)CC1 | -3.2% |
| COc1ccc(NC(=O)CN2CCN(C)CC2)c(OC)c1 | 105% (active) |
| CC1(C)CC(=O)C2=C(C1)Nc1ccccc1N(C(=O)Cc1ccccc1)C2c1ccc(-c2ccc([N+](=O)[O-])cc2)o1 (stereo unspecified) | 65.2% (active) |
| COc1ccc(-c2nc(Nc3cc(OC)c(OC)c(OC)c3)c3[nH]cnc3n2)cc1 | 63.2% (active) |
| COc1ccc(CN2CCc3nnc(C4CCCO4)n3CC2)c(OC)c1OC (stereo unspecified) | -1.23% |
| COc1ccccc1N1C(=O)NC(=O)/C(=C/c2cc(OC)c(O)c([N+](=O)[O-])c2)C1=O | -6.01% |
| Cc1ccc(-c2n[nH]c(CNC(=O)c3cnccn3)n2)cc1 | 1.68% |
| c1ccc(CC2CCN(c3nc4ccccc4n4cnnc34)CC2)cc1 | -0.95% |
| CCN(CCN(C)C)Cc1c(Cl)cccc1Cl | 56.6% (active) |
| COc1ccc(CNC(=O)CC(C)C)cc1 | 4.41% |
| COc1cc(/C=C2/NC(=O)N(c3ccccc3)C2=O)cc(OC)c1O | -14.5% |
| CCOc1ccc(Cl)cc1/C=C1/SC(=S)N(CCC(=O)O)C1=O | -26.2% |
| COc1cc(/C=N/n2c(-c3ccncc3)n[nH]c2=S)cc(OC)c1OC(C)=O | 6.48% |
| COc1ccc(-c2ncc(C)c(NC3CCN(Cc4ccccc4)CC3)n2)cc1 | 9.68% |
| COc1cc(C2N=C(c3ccccc3)C(C)(C)N2O)ccc1O (stereo unspecified) | 2.87% |
| CC(=O)/C=C/c1oc2ccccc2c1-c1ccc(C)o1 | 21.6% |
| Fc1cccc(CN2CCN(C3CCC(c4ccccc4)CC3)CC2)c1 (stereo unspecified) | 54.9% (active) |
| Cc1ccc(S(=O)(=O)N/N=C/c2cccnc2)cc1[N+](=O)[O-] | -30.1% |
| CC(=O)c1cccc(N2C(=O)c3cccnc3C2=O)c1 | 50.6% (active) |
